Assay outcomes as filed in PubChem BioAssay.
Peg3 imprint – qHTS Assay for Compounds that Induce Erasure of Genomic Imprints. mouse ES Peg3-LacZ reporter, beta-gal luminescence, 40 h. 0.02% of 110,000 active. AID 1948, 2009. Potency, µM (titrated, usually from 60.7 µM), inactives show top-dose activity change, positive = activation, most hits filed as activators; also: potency is read from the fitted curve at half-maximal effect
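Imprint erasure is scored as LacZ activity from the silenced maternal Peg3 allele in feeder-free female ES cells cultured 40 h with LIF. Luminescence is normalized to in-plate negative controls and fitted to the Hill equation.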
CRE Fsk mod – Cell signaling CRE-BLA (Fsk stim); CHO CRE-bla reporter (cAMP response element driving beta-lactamase), forskolin EC10, beta-lactamase ratio; Potency, µM (series often up to 38.2 µM), inactives show at the top dose activity change, negative = inhibition, hits mostly activators; 2.5% of 71,000 active; AID 662, 2007; active = well fitted activation curve with a large enough effect in the signal ratio, with a control signal flat, not every such curve was filed as active; inconclusive = small, poorly fitted or top-dose-only effect, or effect the other way, or a change in a side signal; the % refers to the signal ratio; also: potency is read from the fitted curve at half-maximal effect; % of control where 0% means no effect
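Forskolin analogue NKH 477 at EC10 stimulated CRE-driven beta-lactamase in CHO cells alongside compound dilution series. Beta-lactamase was measured with CCF4, excitation 405 nm, emission ratio 460/530 nm.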
IkB signaling – IkB Signaling | ABC-DLBCL IkBa-CBG/CBR dual luciferase ratio, 4 h; response scale: scaled: untreated 0%, proteasome inhibitor 100% | Potency, µM (top dose mostly 57.1 µM), for inactives: top-dose IkBa stabilization activation | 0.04% of 110,000 active; active = well fitted curve in the direction sought with a large enough effect in the signal ratio, not every such curve was filed as active; inconclusive = small, poorly fitted or top-dose-only effect, or a change in a side signal; the % refers to the signal ratio;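 also: potency is read from the fitted curve at half-maximal effect; the direction sought is a rising ratio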
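In this assay, an IκBα–CBG68 fusion accumulates when IKK-driven degradation is blocked; native CBR normalizes for cell number. OCI-Ly3 cells were treated 4 h with compound and doxycycline, then green and red light read after Chroma-Glo addition.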
HBB splice mod – qHTS Assay for Modulators of Hemoglobin Beta Chain Splicing | 0.06% of 65,000 active | HBB splicing reporter cell assay, activation; EGFP reporter with mutant IVS2-654 intron; response scale: normalised to 500 nM splice-correcting PNA | Potency, µM (series often up to 46.1 µM), inactives show top-dose activation, usual class: activators; also: potency is read from the fitted curve at half-maximal effect; 0% is about no effect
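Compounds were applied for 2 days to HeLa EGFP-654 cells, 500/well in Optimem with 2% FCS. The reporter's EGFP is disrupted by mis-splicing of beta-globin intron IVS2-654. Readout: summed well GFP fluorescence from 488 nm laser scanning; reference was 500 nM antisense […] 654 PNA.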
Epigenetic mod – qHTS Assay for Epigenetic Modulators. mouse C127i GFP locus derepression, cytometry, 30 h. Potency, µM (series often up to 46.1 µM), without a hit: at the top dose GFP derepression (activation). 0.09% of 68,000 active. AID 597, 2007; also: % of control where 0% means no effect
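Murine C127i mammary cells carrying a silenced, stably integrated CMV-driven GFP reporter were treated with compound for 30 hours at 37 C. After PBS washes, GFP-positive cells were counted by laser-scanning microplate cytometry.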
Starred values were filed as active, the others as inactive; ? = inconclusive; · = not tested or not shown; [ ] = dose if it differs, or a comment. The full list was thinned out, with hits kept by preference. Unless noted, calls follow the shape of the dose curve; as a rule, active = well fitted curve in the direction sought with a large enough effect; inconclusive = small, poorly fitted or top-dose-only effect, or another doubt; inactive = no such curve, though single readings can be large; an effect the other way counts as inactive or inconclusive.

SMILES	Peg3 imprint	CRE Fsk mod	IkB signaling	HBB splice mod	Epigenetic mod
Nc1c2ccccc2nc2ccccc12	-36.4%	12.6µM*	?	-0.8%	·
CN(C)c1nc(-c2cccc(NS(C)(=O)=O)c2)nc2ccccc12	-13.4%	12.6µM*	-1.7%[11.4 µM]	-0.5%	2.4%[9.22 µM]
Cc1cc(NC(=O)CN2C(=O)CSc3ccc(S(=O)(=O)N(C)C)cc32)ccc1Br	6.3%[10.9 µM]	·	?	·	·
CC(=C1C2C=CC1C1C(=O)NC(=O)C21)c1ccccc1 (centres undefined)	-10.9%	?	25.5%	15.8µM*	?
COc1cccc(C(=O)OCn2nnc3ccccc3c2=O)c1OC	-23.3%	-9.8%	0.5%	-1.1%	·
COc1ccc(OC)c(C2CC(=O)c3c([nH]c(C(=O)OC(C)C)c3C)C2)c1 (centres undefined)	-26.9%	3.16µM*	?	1.8%	·
COc1ccccc1C(=O)Nc1c2c(nn1-c1cccc(C)c1C)CS(=O)(=O)C2	3.6%	1.58µM*	-1.8%	-4.9%[0.369 µM]	2.2%
O=S(=O)(Nc1cccc2ncccc12)c1cccs1	-25.7%	?	?	-1.0%	2.1%
COc1ccc(CNC(=O)CCc2nc(-c3ccc(C)cc3)no2)c(OC)c1	-5.1%[10.9 µM]	·	?	·	·
Cc1ccc(CNc2cc(C)nc3nc(-c4cccc(C)c4)nn23)cc1	-13.7%[10.9 µM]	·	4.7%	·	·
CCCCOC(=O)C1=C(C)Nc2ncnn2C1c1cc(OC)c(OC)cc1OC (centres undefined)	-7.7%	15.8µM*	-1.9%	4.6%	0.2%
COc1cc(C2=NOC(C(=O)N3CCCc4ccccc43)C2)cc(OC)c1OC (centres undefined)	-6.1%	12.6µM*	?	3.3%	0.2%
Cc1ccc(CNc2oc(-c3ccco3)nc2C#N)cc1	20.8%	10µM*	-0.7%	-1.8%	0.0%
CC1(C)CC(=O)c2cc(-c3nc(-c4ccc(Cl)cc4)cs3)c(=O)n(-c3cccc(F)c3)c2C1	-5.9%[10.9 µM]	·	1.9%	·	·
CS(=O)(=O)Nc1cccc(-c2ccc3ncnc(Nc4ccccc4)c3c2)c1	-9.5%	?	-2.8%[11.4 µM]	-0.9%	2.9%[9.22 µM]
Cc1nc(N)c(C#N)c(-c2ccccc2)c1C	-3.0%	?	1.2%	-2.2%	-2.3%
O=S(=O)(Nc1ccc(-c2nc3cccnc3s2)cc1)c1cccs1	-21.6%	3.16µM*	-2.6%	-0.5%	·
CCC(C)NC(=O)c1c(N)n(/N=C/c2ccccn2)c2nc3ccccc3nc12 (centres undefined)	2.2%	2.51µM*	7.1%	-0.1%[57.5 µM]	0.0%
COc1ccc(Cl)cc1C(=O)Nc1ccccc1N1CCN(C(=O)C(C)C)CC1	-16.2%	12.6µM*	?	1.4%	-2.2%
Cc1ccc(CN2C(=O)CC(c3ccc(Cl)cc3)c3c(C)nn(-c4nc(C)cc(C)n4)c32)cc1 (centres undefined)	6.8%[10.9 µM]	·	-3.8%	·	·
CCOC(=O)c1ccccc1NC(=O)CSc1nc2ccccc2n1CC(=O)N1CCCC1	-3.9%	2µM*	-0.3%	0.3%[57.5 µM]	1.1%
Cc1ccc(-c2nn(C)c(=O)c3ccccc23)cc1S(=O)(=O)NCCCN(C)C	-7.6%[10.9 µM]	·	3.8%	·	·
CCOC(=O)c1c(C)n(C)c2ccc(OCC(O)Cn3nc(C)cc3C)cc12 (centres undefined)	-22.7%	12.6µM*	-0.2%	0.0%	3.2%
CCCN(C(=O)c1sc2nc3n(c(=O)c2c1C)CCCC3)c1ccccc1C	-8.1%[10.9 µM]	·	1.8%	·	·
COc1ccc2oc(-c3ccc(O)cc3)cc(=O)c2c1	-86.6%	15.8µM*	0.1%[11.4 µM]	·	-0.4%[9.22 µM]
CCOC(=O)C1CCN(C(=O)c2cc3c(-c4ccc(OC)c(OC)c4)nn(C)c3s2)CC1	-18.4%	2.51µM*	-1.5%	-0.4%	-5.0%
COC(=O)c1cccc(Oc2nc3c(c(=O)n(C)c(=O)n3C)n2C(C)C)c1	3.8%	2.51µM*	-1.7%	-0.6%	·
CCOc1ccccc1-c1noc(CSc2nnc(-c3ccccc3)n2-c2ccc(F)cc2)n1	-7.1%[10.9 µM]	·	-0.3%	·	·
CCCCNc1cc(C)oc(=O)c1C(C)=O	8.0%	?	-0.8%	0.1%	0.0%
